Compounds with a hit are over-represented: about 4.2% of the library has one in this group of screens.
tim23-1 inh = growth inhibitors of tim23-1 mutant yeast; S. cerevisiae tim23-1 growth, BacTiter-Glo luminescence, 24 h; inhibition, % at 20 µM; 1.3% of 330,000 active; AID 463212;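 active = growth inhibition of the mutant yeast at or above 50%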;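 note: temperature-sensitive mutant grown at 25 °C; plate controls were DMSO-treated mutant yeast for no effect and medium wells lacking yeast for full effect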
tim10-1 inh = growth inhibitors of tim10-1 mutant yeast; S. cerevisiae tim10-1 ts strain growth, BacTiter-Glo, 24 h; 2.2% of 330,000 active; inhibition, % at 20 µM;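 active = inhibition of at least 40%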;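 note: mutant grown at 25 °C; 0% = DMSO wells with yeast and 100% = wells holding no yeast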
V-ATPase pH = yeast V-ATPase proton transport regulation by pHLuorin; response, % at 10 µM; 0.37% of 350,000 active; S. cerevisiae, pHLuorin cytosolic pH fluorescence; in the data active = response mostly above about 7.3%, no sharp cut-off; inactive = mostly below about 5.4%; note: actives read high
NLRP3 yeast inh = blocks the NALP3 inflammasome reconstituted in yeast. Yeast reconstituted NLRP3/ASC/caspase-1, beta-gal luminescence, 24 h. inhibition, % at 10 µM. 0.39% of 330,000 active. AID 2825;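 active = inhibition of 50% or more; inactive = inhibition below 50%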;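 note: plate controls were induced DMSO wells for no effect and uninduced yeast grown without galactose for full effect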
TIM10 inh = inhibits growth of TIM10 yeast strain; inhibition, % at 10 µM; AID 463195; S. cerevisiae TIM10 strain growth, BacTiter-Glo luminescence, 24 h; 1.4% of 330,000 active;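 active = inhibition of 40% or more at the single tested concentration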;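 note: wild-type TIM10 isogenic control strain grown at permissive 25 °C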
NALP1 inh = inhibitors of NALP1 inflammasome in yeast; S. cerevisiae NALP1/ASC/caspase-1 growth, X-gal OD620, 72 h; inhibition, % at 10 µM; 0.61% of 280,000 active; AID 2071; in the data active = inhibition mostly above about 24%, no sharp cut-off; inactive = mostly below about 32%
NALP3 yeast conf = NALP3 inhibition confirmation in yeast | yeast expressing human NALP3, luminescence | inhibition, % at 10 µM | 81% of 1,300 active | AID 435006 | shares compounds with NLRP3 yeast inh; in the data active = inhibition above about 48%
Casp1 ASC ctr = counter-screen for NALP3 inhibitors: yeast caspase-1-ASC; 66% of 1,000 active; inhibition, % at 10 µM; yeast expressing Caspase-1-ASC, luminescence counter screen; AID 488784; shares compounds with NLRP3 yeast inh
NALP3 retest = yeast NALP3 inhibition, confirmed on retest; yeast expressing human NALP3, luminescence read-out; shares compounds with NLRP3 yeast inh; inhibition, % at 10 µM; 53% of 1,000 active
tim10-1 confirm = confirmation of tim10-1 mutant yeast growth inhibitors; 56% of 7,400 active; inhibition, % at 20 µM; shares compounds with tim10-1 inh; S. cerevisiae tim10-1 ts strain growth, BacTiter-Glo, 24 h; AID 463213;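 active = inhibition of yeast growth at or above a set limit in either of two repeat tests at 20 µM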;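 note: tim10-1 mutant grown at permissive 25 °C to find synthetic lethal compounds; 0% = DMSO yeast wells and 100% = medium wells without yeast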
tim10 confirm = confirmation of TIM10 yeast growth inhibitors; shares compounds with TIM10 inh; S. cerevisiae tim10 strain growth, BacTiter-Glo luminescence, 24 h; inhibition, % at 10 µM; 63% of 4,600 active; AID 463215;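 active = inhibition of yeast growth at or above a set limit in either of two replicates at 10 µM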;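 note: this counterscreen used the strain with wild-type TIM10; 0% = yeast with DMSO and 100% = medium wells lacking yeast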
tim23-1 conf = tim23-1 yeast growth inhibition, confirmed | 83% of 4,400 active | shares compounds with tim23-1 inh | S. cerevisiae tim23-1 growth, BacTiter-Glo luminescence, 24 h | inhibition, % at 20 µM;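 active = inhibition above about 39% in either of two replicate wells at 20 µM, limit read from the data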;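 note: temperature-sensitive tim23-1 mutant grown at 25 °C; 0% = DMSO wells with yeast and 100% = medium wells without yeast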
VATPase regulator = regulators of yeast V-ATPase proton transport | shares compounds with V-ATPase pH | S. cerevisiae pHLuorin cytosolic pH | response, % at 10 µM | 2% of 980 active | AID 602197; in the data active = response above about 24%;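 note: plate controls were vehicle wells for no effect and positive control wells for full effect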
Active calls of the source: *; / = no result given; + = active, no number. Cut-off read from the data, not from the text of the source, unless noted: active = inhibition above about 50%; inactive = the rest.

SMILES	tim23-1 inh	tim10-1 inh	V-ATPase pH	NLRP3 yeast inh	TIM10 inh	NALP1 inh	NALP3 yeast conf	Casp1 ASC ctr	NALP3 retest	tim10-1 confirm	tim10 confirm	tim23-1 conf	others
c1ccc(-c2nc(-c3cccs3)[nH]c2-c2ccccc2)cc1	10.3	27.2	8.4	-35.7	34.9	8.3	/	/	/	/	/	/
O=C(CN1C(=O)C2CCCCC2C1=O)OCn1nnc2ccccc2c1=O (stereo unspecified)	8.3	10.6	1.1	8.4	11.4	-9.3	/	/	/	/	/	/
CCOc1ccccc1C(=O)N(C)Cc1cc2cc(OC)ccc2[nH]c1=O	10.3	11.0	0.9	3.5	-13.4	-5.4	/	/	/	/	/	/
COc1cccc(Nc2nc(-c3sc(N)nc3C)cs2)c1	23.3	15.5	-1.2	22.4	9.9	6.2	/	/	/	/	/	/
Cc1cccc(C)c1NC(=S)NN(Cc1ccccc1)c1ccccc1	0.1	27.2	0.8	10.7	-0.2	1.2	/	/	/	/	/	/
COc1ccccc1N1CCN(C(=O)c2ccc3c(Cl)c4c(nc3c2)CCCC4)CC1	55.6*	53.4*	5.8	9.5	30.7	42.2	/	/	/	36.0*	/	57.2*
CC(C)c1ccc(-c2csc(NC(=O)c3cccs3)c2C(=O)O)cc1	67.2*	76.5*	-3.7	71.4*	81.4*	-7.3	84.0*	76.0*	74.5*	85.6*	92.1*	88.7*
NC(=O)NOCc1ccccc1	-2.5	-6.4	5.2	11.5	-10.6	22.1	/	/	/	/	/	/
NC(=S)N/N=C1\CCOc2ccc(F)cc21	-12.7	3.3	-5.9	11.8	2.2	30.2	/	/	/	/	/	/
O=Cc1cn(-c2ccccc2)nc1-c1ccc2c(c1)OCCO2	72.4*	52.6*	-5.7	50.2*	47.2*	-19.4	57.0*	52.5*	59.5*	58.5*	62.0*	78.2*
COCCn1c(=S)[nH]c2cc(C(=O)N3CCN(c4ccccc4OC)CC3)ccc2c1=O	-8.7	1.0	2.6	13.8	12.3	-4.3	/	/	/	/	/	/
O=C(CN1C(=O)S/C(=C/c2ccncc2)C1=O)N1CCOCC1	16.3	9.1	1.6	7.2	-3.0	22.3	/	/	/	/	/	/
O=C(/C=C/c1cccs1)Nc1ccncc1	-3.3	-7.5	-2.9	-9.2	-2.6	43.8	/	/	/	/	/	/
O=C(/C=C\Nc1ccccn1)c1ccccc1	51.8*	10.8	2.1	62.8*	48.3*	-4.6	46.0*	59.4*	53.9*	/	51.5*	79.5*
CCOc1ccccc1C(=O)Nc1cc(Cl)ccc1O	85.1*	62.2*	0.0	52.2*	58.9*	38.3	72.4*	66.3*	53.2*	53.8*	52.1*	7.8
O=C(NCC1CC1)[C@@H]1C[C@H]1[C@@H](NP(=O)(c1ccccc1)c1ccccc1)c1ccccc1	12.4	-5.7	-0.2	9.5	0.6	17.7	/	/	/	/	/	/
COc1ccc(CNC(=O)c2c(C)oc3c2C(=O)c2ccccc2C3=O)cc1	88.6*	83.3*	1.3	69.0*	56.5*	39.5	70.5*	5.3	43.3	73.8*	68.1*	86.0*
CSc1ccccc1OCc1cc(C(=O)N2CCCC(C)C2)no1 (stereo unspecified)	13.8	18.9	2.5	24.0	-0.4	8.7	/	/	/	/	/	/
Cc1ccc(C(C[N+](=O)[O-])c2c(-c3ccccc3O)[nH][nH]c2=O)cc1 (stereo unspecified)	66.1*	43.8*	6.9	50.8*	32.8	113.5*	50.7*	77.4*	58.1*	37.5*	/	56.0*
Cc1cc(C(=O)Nc2ccc(Cl)cc2)n(-c2ccccc2)n1	21.9	27.7	-1.2	27.3	11.4	12.3	/	/	/	/	/	/
O/N=C/c1ccc2ccccc2n1	-8.3	-18.5	5.5	18.6	-11.0	/	/	/	/	/	/	/
O=[N+]([O-])c1ccc(O)c(C2CCCCC2)c1	/	/	-0.7	/	/	/	/	/	/	/	/	/
CCCCCCCCCn1c2c(c(=N)c3c1CCC3)CCC2	66.7*	64.4*	-0.7	58.9*	48.2*	27.1*	65.0*	23.4	54.5*	60.5*	49.5*	82.8*
Cc1c(Cl)sn(-c2ccc(Cl)cc2)c1=O	55.3*	96.4*	66.4*	56.0*	97.2*	98.0*	34.1	69.0*	49.5	98.2*	99.5*	99.3*	VATPase regulator=60.6*
Cc1ccc(-c2csc(NC(=O)c3ccc(Br)cc3)c2C(=O)O)cc1	83.8*	80.8*	0.6	90.6*	82.4*	61.3*	95.8*	95.2*	88.0*	81.5*	93.4*	88.8*
SMILES	tim23-1 inh	tim10-1 inh	V-ATPase pH	NLRP3 yeast inh	TIM10 inh	NALP1 inh	NALP3 yeast conf	Casp1 ASC ctr	NALP3 retest	tim10-1 confirm	tim10 confirm	tim23-1 conf	others
COc1ccccc1C(C[N+](=O)[O-])c1c(N)n(C)c(=O)n(C)c1=O (stereo unspecified)	81.6*	57.5*	0.0	76.7*	55.1*	+	51.3*	74.5*	48.6	61.2*	64.3*	84.0*
O=C(Nc1ccccc1)C1=C[C@@H](c2ccc(Br)cc2)C[C@@H](OCCCCO)O1	55.4*	43.0*	0.0	13.0	32.7	-6.3	/	/	/	44.7*	/	54.0*
Cc1cccc(C(=O)NNC(=O)CCn2nnc3ccccc32)c1	-1.8	8.4	0.9	0.9	8.6	34.9	/	/	/	/	/	/
CS/C(=N\S(=O)(=O)c1cccs1)Nc1cccc(Cl)c1C	19.9	19.3	2.7	-117.6	24.4	13.6	-3.3	/	/	/	/	/
O=C(NC(=S)NCCc1ccccc1)c1ccccc1	55.4*	44.9*	-1.0	6.8	42.7*	-12.7	/	/	/	20.0	41.5*	47.7*
O=C(O)/C(=C\c1ccccc1OC(F)F)Sc1nnc(-c2ccc(F)cc2)o1	70.3*	71.0*	-3.1	-22.0	58.8*	6.9	/	/	/	75.1*	68.5*	70.8*
Nc1ccc2nc(SCc3ccccc3F)sc2c1	63.1*	-11.7	4.4	51.8*	5.5	/	22.1	/	/	/	/	43.3*
CCOc1ccc(Br)cc1S(=O)(=O)N1CCCC1	12.9	7.8	-2.6	17.3	17.4	9.7	/	/	/	/	/	/
Cc1nc2nc(-c3cccs3)[nH]c2cc1Br	61.3*	-7.4	-2.2	53.6*	12.7	/	75.7*	59.5*	62.8*	/	/	55.0*
O=C(NCCCc1ccccc1)c1c(O)nc2sccn2c1=O	70.1*	35.5	0.5	63.4*	31.2	/	77.4*	39.4	59.0*	/	/	54.0*
CCCNC(=O)c1ccc(-c2nc3ccccc3s2)s1	55.6*	3.3	6.5	58.4*	54.8*	19.1	76.2*	31.5	33.2	/	32.8*	76.7*

From PubChem
